Screening data from PubChem.
Rows were chosen to be rich in hits. Some 3.5% of all compounds tested hit in one or more screens of this group.
Pf apPOL block: Pf-apPOL inhibitors, biochemical, fluorescence. Plasmodium falciparum apicoplast DNA polymerase (apPOL). Recombinant Pf-apPOL, molecular beacon fluorescence, 1.5 h. inhibition, % at 10 µM. 210,000 tested, 0.25% active
mHTT CaM bind: mutant huntingtin-calmodulin interaction inhibitors – biochemical, AlphaScreen, primary screen. P42858. AlphaScreen His-mHTT/GST-CaM binding, luminescence. inhibition, % at 15 µM. 190,000 tested, 3.6% active;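 further: 0% = both proteins with DMSO and 100% = one protein alone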
Target sequence (P42858 whole entry, looked up, stated change not applied): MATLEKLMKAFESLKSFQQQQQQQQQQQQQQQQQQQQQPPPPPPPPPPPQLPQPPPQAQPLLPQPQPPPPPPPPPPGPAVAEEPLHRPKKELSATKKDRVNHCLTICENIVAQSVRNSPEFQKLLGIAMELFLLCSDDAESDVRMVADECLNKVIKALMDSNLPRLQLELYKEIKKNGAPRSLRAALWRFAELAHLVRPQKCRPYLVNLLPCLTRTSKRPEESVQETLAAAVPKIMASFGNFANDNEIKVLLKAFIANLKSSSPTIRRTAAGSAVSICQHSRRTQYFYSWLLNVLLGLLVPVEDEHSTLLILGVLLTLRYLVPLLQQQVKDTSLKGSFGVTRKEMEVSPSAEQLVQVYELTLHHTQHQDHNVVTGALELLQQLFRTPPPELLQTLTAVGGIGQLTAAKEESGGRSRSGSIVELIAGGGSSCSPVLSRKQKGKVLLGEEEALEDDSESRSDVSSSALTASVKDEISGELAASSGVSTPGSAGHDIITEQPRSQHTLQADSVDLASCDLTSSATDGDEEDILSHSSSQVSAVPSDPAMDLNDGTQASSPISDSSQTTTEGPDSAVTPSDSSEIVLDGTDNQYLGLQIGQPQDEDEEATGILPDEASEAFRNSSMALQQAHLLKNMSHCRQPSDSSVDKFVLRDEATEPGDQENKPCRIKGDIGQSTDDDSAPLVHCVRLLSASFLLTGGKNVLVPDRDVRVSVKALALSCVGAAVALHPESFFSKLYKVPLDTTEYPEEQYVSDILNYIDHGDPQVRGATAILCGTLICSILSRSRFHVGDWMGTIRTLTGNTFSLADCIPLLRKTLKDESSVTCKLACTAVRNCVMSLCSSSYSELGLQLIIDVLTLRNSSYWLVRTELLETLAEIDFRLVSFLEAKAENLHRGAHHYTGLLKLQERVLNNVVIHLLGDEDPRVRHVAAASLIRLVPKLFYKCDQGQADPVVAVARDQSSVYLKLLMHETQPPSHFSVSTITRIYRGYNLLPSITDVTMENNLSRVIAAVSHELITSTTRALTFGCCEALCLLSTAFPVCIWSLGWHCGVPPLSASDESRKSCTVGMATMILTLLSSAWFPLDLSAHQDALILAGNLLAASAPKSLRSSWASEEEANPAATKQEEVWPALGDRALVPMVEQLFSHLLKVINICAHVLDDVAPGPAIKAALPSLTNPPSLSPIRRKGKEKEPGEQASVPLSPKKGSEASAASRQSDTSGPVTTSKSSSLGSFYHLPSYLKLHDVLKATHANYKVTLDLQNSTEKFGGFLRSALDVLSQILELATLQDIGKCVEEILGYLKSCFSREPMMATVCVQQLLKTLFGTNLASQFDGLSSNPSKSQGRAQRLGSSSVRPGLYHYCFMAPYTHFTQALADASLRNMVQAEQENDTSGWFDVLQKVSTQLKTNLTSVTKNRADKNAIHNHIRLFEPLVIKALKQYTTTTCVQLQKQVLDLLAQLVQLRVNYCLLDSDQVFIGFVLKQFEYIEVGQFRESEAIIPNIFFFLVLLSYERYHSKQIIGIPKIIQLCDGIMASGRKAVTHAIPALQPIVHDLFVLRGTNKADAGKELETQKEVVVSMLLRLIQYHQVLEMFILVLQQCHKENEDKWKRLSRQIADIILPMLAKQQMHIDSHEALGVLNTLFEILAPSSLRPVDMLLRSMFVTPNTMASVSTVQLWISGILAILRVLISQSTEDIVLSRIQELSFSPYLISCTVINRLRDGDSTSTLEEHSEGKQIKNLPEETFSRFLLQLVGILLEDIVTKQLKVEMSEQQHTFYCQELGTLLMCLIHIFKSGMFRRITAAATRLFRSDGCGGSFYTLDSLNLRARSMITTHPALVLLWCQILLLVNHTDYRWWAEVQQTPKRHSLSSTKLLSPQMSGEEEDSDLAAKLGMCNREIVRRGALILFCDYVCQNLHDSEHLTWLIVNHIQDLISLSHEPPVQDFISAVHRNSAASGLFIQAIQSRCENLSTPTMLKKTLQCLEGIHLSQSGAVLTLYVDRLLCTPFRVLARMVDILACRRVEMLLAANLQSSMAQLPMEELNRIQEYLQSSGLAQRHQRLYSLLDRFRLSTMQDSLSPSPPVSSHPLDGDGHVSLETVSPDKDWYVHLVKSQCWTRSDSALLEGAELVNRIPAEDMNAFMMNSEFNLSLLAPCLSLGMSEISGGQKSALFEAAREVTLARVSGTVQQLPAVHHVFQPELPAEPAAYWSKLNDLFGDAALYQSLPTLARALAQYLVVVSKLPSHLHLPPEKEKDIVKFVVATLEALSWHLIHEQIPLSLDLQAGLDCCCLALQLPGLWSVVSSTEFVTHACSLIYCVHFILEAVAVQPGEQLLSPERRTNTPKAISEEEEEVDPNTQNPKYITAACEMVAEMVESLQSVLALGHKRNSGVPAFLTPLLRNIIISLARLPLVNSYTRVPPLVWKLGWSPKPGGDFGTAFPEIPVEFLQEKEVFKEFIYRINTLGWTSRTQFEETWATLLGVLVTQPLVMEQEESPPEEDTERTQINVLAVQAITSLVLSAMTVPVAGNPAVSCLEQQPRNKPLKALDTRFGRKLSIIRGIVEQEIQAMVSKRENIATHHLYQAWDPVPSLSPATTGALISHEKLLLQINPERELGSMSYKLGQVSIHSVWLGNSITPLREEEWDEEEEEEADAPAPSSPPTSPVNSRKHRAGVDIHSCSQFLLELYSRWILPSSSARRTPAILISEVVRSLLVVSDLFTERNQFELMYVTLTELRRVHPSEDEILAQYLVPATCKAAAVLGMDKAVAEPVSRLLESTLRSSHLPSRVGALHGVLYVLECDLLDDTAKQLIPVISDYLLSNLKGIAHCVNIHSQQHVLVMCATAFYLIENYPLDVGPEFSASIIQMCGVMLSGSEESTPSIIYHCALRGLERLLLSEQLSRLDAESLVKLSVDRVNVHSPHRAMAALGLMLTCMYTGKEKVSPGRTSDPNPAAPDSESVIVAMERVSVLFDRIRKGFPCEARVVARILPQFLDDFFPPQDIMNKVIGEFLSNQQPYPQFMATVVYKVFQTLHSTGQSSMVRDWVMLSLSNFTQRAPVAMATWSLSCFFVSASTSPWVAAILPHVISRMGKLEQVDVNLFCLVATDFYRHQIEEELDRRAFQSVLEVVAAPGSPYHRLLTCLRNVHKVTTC
* hit, by the source's call. No stated cut-off is given here; in the data, active means inhibition above about 50%; inactive means the rest.

Results for CCCn1ncc(N2CCC(C(=O)N(C)CCc3ccccn3)CC2)cc1=O ?
Pf apPOL block: -3; mHTT CaM bind: -4

How did CCCC(=O)Nc1ccc(NC(=O)COc2ccc(Cl)cc2Cl)cc1 do in these assays?
Pf apPOL block: 6; mHTT CaM bind: 9

What do the screens show for `COc1cc(/C=C2\C(=O)Nc3ccc(Br)cc32)cc([N+](=O)[O-])c1O`?
Pf apPOL block: 0; mHTT CaM bind: 96*

How did O=C(Cn1cc([N+](=O)[O-])nc1[N+](=O)[O-])Nc1cc(Oc2ccccc2)cc([N+](=O)[O-])c1 do in these assays?
Pf apPOL block: 0; mHTT CaM bind: 51*

Results for CCOCCCNC(=O)N1CC(CC)Oc2ccc(C)cc21 (stereo unspecified) ?
Pf apPOL block: -6; mHTT CaM bind: -1

How did O=C(c1ccncc1)N1CCCCC1CCN1CCCCC1 (stereo unspecified) do in these assays?
Pf apPOL block: -5; mHTT CaM bind: -1

Results for Clc1ccc(Cn2cnc(Cl)c2Cl)cc1Cl ?
Pf apPOL block: -6; mHTT CaM bind: 73*

What do the screens show for `O=C(CSc1cn(Cc2ccc(Cl)cc2)c2ccccc12)NCc1ccco1`?
Pf apPOL block: -2; mHTT CaM bind: 54*

What do the screens show for `O=C(NCCc1c[nH]c2ccccc12)C(=O)Nc1ccc(F)c(Cl)c1`?
Pf apPOL block: -4; mHTT CaM bind: 17

Results for COc1ccc(-n2nc(C(=O)Nc3ccc(F)cc3)c3ccccc3c2=O)c(OC)c1 ?
Pf apPOL block: -4; mHTT CaM bind: -7

How did O[C@H]1C[C@H](c2ccc(Cl)cc2)N(CC2CCCCC2)C[C@@H]1n1cc(C2CC2)nn1 do in these assays?
Pf apPOL block: -9; mHTT CaM bind: 80*

Results for CCC(=O)Nc1ccc(-n2nc(OC)nc2-c2ccccc2F)cc1 ?
Pf apPOL block: -2; mHTT CaM bind: 6

What do the screens show for `N#CC(=CNc1ccc(OC(F)(F)F)cc1)C(=O)c1cccs1`?
Pf apPOL block: 0

How did CN1CC=C(CNc2cccc3c2CCCC3)CC1 do in these assays?
Pf apPOL block: 3; mHTT CaM bind: 40

Results for O=C(c1cccs1)N1CCCCC1c1nncn1CC1CC1 (stereo unspecified) ?
Pf apPOL block: -1; mHTT CaM bind: -4

What do the screens show for `O=C1/C(=C/c2cccc([N+](=O)[O-])c2O)Sc2ccccc21`?
Pf apPOL block: -4; mHTT CaM bind: 15

How did Cc1ccc(OCCOCC(O)CN(CCO)CCO)cc1C (stereo unspecified) do in these assays?
Pf apPOL block: -6; mHTT CaM bind: -7

What do the screens show for `COc1ccccc1NC(NC(=O)c1cccc([N+](=O)[O-])c1)C(Cl)(Cl)Cl` (stereo unspecified)?
Pf apPOL block: 1; mHTT CaM bind: 47

Results for COc1ccc(-n2ccc(NC(=O)Cc3cccc(OC)c3)n2)cc1 ?
Pf apPOL block: -3; mHTT CaM bind: 0

How did CN1CCN(C(=O)CSc2nc3c(c(C(F)(F)F)c2C#N)CCC3)CC1 do in these assays?
mHTT CaM bind: 62*

What do the screens show for `CCOC(=O)C1=C(C)c2ccccc2OC1(CC)C(=O)OCC` (stereo unspecified)?
Pf apPOL block: -4; mHTT CaM bind: -50

How did CC(C)Oc1ccc(Br)cc1/C=C(\C#N)c1nn(CCO)c(N)c1C#N do in these assays?
Pf apPOL block: -4; mHTT CaM bind: 54*

Results for CCOc1ccc(/C=C2\C(=O)NN(c3cccc(Br)c3)C2=O)cc1OCC ?
Pf apPOL block: -2; mHTT CaM bind: 5

What do the screens show for `O=[N+]([O-])c1ccc(C2Nc3c(Cl)cccc3C3C=CCC32)cc1` (stereo unspecified)?
Pf apPOL block: 19; mHTT CaM bind: 18

How did COc1ccc2nc(N3CCC(C(=O)NCCc4ccc(OC)c(OC)c4)CC3)sc2c1 do in these assays?
Pf apPOL block: -6; mHTT CaM bind: 7

Results for CCN(CCNC(=O)CN1N=C(c2ccc(Cl)cc2)CCC1=O)c1ccccc1 ?
Pf apPOL block: -10; mHTT CaM bind: 65*

How did COc1ccc(OCc2nc(C#N)c(NCCc3ccccc3)o2)cc1 do in these assays?
Pf apPOL block: 0; mHTT CaM bind: 31

What do the screens show for `Fc1ccc(N2Cc3ccccc3C2)cc1`?
mHTT CaM bind: -6

Results for COc1ccc(-c2nn(C)c(=O)c3ccccc23)cc1NC(=O)COc1ccc([N+](=O)[O-])cc1 ?
Pf apPOL block: -2; mHTT CaM bind: -1

Results for CSc1nnc(-c2ccco2)c(-c2ccco2)n1 ?
Pf apPOL block: -5; mHTT CaM bind: 31

How did O=C1C(Nc2ccc(Br)cc2)=C(N2CCCCC2)C(=O)c2ccccc21 do in these assays?
Pf apPOL block: 11; mHTT CaM bind: 95*

What do the screens show for `CN(C(=O)Cc1c[nH]c2ccccc12)C(C(=O)Nc1ccc2c(c1)OCO2)c1ccccc1` (stereo unspecified)?
Pf apPOL block: -4; mHTT CaM bind: 88*

How did Cc1ccccc1/C=C1\C(=O)Nc2ccc(Br)cc21 do in these assays?
Pf apPOL block: -4; mHTT CaM bind: 97*

Results for Cc1ccc(C2=NNC(C)(CC(=O)Nc3ccccc3)S2)cc1 (stereo unspecified) ?
Pf apPOL block: 1; mHTT CaM bind: 72*

Results for CCc1ccc(C2C(C#N)=C(N)N(c3ccc(F)cc3)C3=C2C(=O)CCC3)s1 (stereo unspecified) ?
Pf apPOL block: -1; mHTT CaM bind: 27

Results for Cc1ccc(C(=O)O)cc1N=Cc1cc([N+](=O)[O-])cc([N+](=O)[O-])c1O ?
Pf apPOL block: -4; mHTT CaM bind: -3

How did CCc1ccc(NC(=O)CSc2nc3c(c(=O)n2-c2ccccc2)SCC3)cc1 do in these assays?
Pf apPOL block: 2; mHTT CaM bind: 15

What do the screens show for `COc1ccc(Nc2n[nH]nc2C(=O)Nc2cccc(SC)c2)cc1`?
Pf apPOL block: 2; mHTT CaM bind: 50*

What do the screens show for `COc1ccccc1-c1nc(C2CCCN(C(=O)COc3ccc(Cl)cc3C)C2)no1` (stereo unspecified)?
Pf apPOL block: -1; mHTT CaM bind: 34

How did Cc1cccc2nnc(N3CCN(C(=O)c4ccc(Cl)s4)CC3)n12 do in these assays?
Pf apPOL block: 2; mHTT CaM bind: 2

Results for CC(=O)N1CCC(n2c(C)nc(C(=O)Nc3ccc(F)cc3)c2C)CC1 ?
Pf apPOL block: -4; mHTT CaM bind: 1

Results for CN1C(=O)C(O)(CC(=O)c2ccccn2)c2cc(Br)ccc21 (stereo unspecified) ?
Pf apPOL block: -6; mHTT CaM bind: 2

Results for CSc1ccc(C2Nc3ccc4ncccc4c3C3=C2C(=O)CCC3)cc1 (stereo unspecified) ?
Pf apPOL block: 0; mHTT CaM bind: 23

What do the screens show for `COc1ccc(OCC(=O)N2CCc3c(c(C(=O)NCc4cccc(C)c4)nn3C)C2)cc1`?
Pf apPOL block: -6; mHTT CaM bind: 70*

What do the screens show for `Cc1ccc2c(c1)/C(=C/c1ccccc1Cl)C(=O)N2`?
Pf apPOL block: -3; mHTT CaM bind: 16

How did O=C1CSC(c2ccc(Cl)cc2)N1c1ccccc1Cl (stereo unspecified) do in these assays?
Pf apPOL block: 12; mHTT CaM bind: 1
